Measured values as given in PubChem BioAssay (NCATS).
Inconclusive results are not listed. The source made the active and inactive calls. Unless noted, the call rests on the fitted dose curve; in most records, active means well fitted curve in either direction with a large enough effect (not every such curve was filed as active); inconclusive means small, poorly fitted or top-dose-only effect, or another doubt; inactive means flat fitted curve, though single readings scatter.

How the values were obtained:
[1] = AP1 Signaling Pathway (AID 357); conditions: ME-180 AP-1-bla reporter, EGF-induced, beta-lactamase ratio, 5 h; at 17.2 µM (top of the series) unless noted; further: on the % scale 0 is the no-effect control and ±100 the full control effect
How it was run: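 ME-180 cells with beta-lactamase reporter under AP-1 response element, stimulated with EC50 EGF; compounds tested in titration series, 5 h at 37 °C. CCF4 substrate added 2.5 h at room temperature; 460/530 nm emission ratio gave %activity and AC50.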

[2] = NFAT Signaling Pathway (AID 444); conditions: Jurkat NFAT-bla M1, carbachol, beta-lactamase ratio, 5 h; at 17.2 µM (top of the series) unless noted;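 further: carbachol stimulus at about its EC50 of 1 µM final; on the % scale 0 is the no-effect control and ±100 the full control effect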
How it was run: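 Read-out: CCF4 FRET ratio (460 nm/530 nm) after 1 h RT dye loading, used for %activity and AC50 from titration series. Cells: Jurkat NFAT-β-lactamase/M1 line, treated with compound plus 1 uM carbachol for 5 h, 37 °C.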

[3] = Stat Signaling Pathway (AID 446); conditions: ME-180 SIE beta-lactamase reporter, IL-6 stimulated, 5 h; at 17.2 µM (top of the series) unless noted;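 further: ME-180 cervical cancer cells given 40 pM IL-6 alongside compound; SIE-controlled beta-lactamase reporter measured as 460/530 nm FRET emission ratio; on the % scale 0 is the no-effect control and ±100 the full control effect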
How it was run: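 ME-180 SIE-bla cells; overnight plating; cpd + IL-6 40 pM, 5 h, 37 C; LiveBLAzer 2.5 h RT; 460/530 nm emission ratio. Normalized to 300 pM IL-6 and 125 nM JAK inhibitor controls.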

[4] = target: Glucocorticoid receptor (Homo sapiens) (UniProt P04150); assay: GR-GFP Redistribution (AID 450;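 active means compounds whose dose series gives a full or clear partial fitted curve of increased nuclear translocation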; further: potency means the concentration at half of the fitted maximal effect)
Glucocorticoid receptor (Homo sapiens), sequence (P04150 whole entry, looked up): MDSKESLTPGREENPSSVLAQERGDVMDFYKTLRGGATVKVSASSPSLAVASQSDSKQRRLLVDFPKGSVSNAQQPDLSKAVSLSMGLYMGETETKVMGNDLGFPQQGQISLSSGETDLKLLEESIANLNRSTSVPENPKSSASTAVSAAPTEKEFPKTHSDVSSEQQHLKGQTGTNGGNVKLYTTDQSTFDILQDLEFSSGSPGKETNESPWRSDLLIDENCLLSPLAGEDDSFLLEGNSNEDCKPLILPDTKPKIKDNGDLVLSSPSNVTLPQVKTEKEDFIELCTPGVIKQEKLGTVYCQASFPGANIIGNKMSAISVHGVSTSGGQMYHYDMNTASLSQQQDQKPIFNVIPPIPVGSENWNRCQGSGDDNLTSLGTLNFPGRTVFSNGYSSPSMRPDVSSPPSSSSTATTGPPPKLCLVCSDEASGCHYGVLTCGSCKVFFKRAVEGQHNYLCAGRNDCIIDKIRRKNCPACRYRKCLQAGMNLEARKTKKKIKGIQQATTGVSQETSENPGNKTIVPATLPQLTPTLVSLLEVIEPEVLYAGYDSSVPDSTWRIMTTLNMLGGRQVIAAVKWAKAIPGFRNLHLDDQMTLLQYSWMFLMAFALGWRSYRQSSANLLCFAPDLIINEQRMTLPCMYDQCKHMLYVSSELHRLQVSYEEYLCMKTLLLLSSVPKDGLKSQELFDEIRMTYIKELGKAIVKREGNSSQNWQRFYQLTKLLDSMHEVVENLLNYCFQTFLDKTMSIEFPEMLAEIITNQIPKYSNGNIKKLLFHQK

[5] = qHTS Assay for Identification of Small Molecule Agonists for Hypoxia Response Element Signaling Pathway (AID 914; active means well fitted activation curve with a large enough effect in the signal ratio, with a control signal flat, not every such curve was filed as active; the % refers to the signal ratio; further: potency means the concentration at half of the fitted maximal effect; on activation: % of control where 0% means no effect); conditions: ME-180 (cervical carcinoma) HRE-bla reporter, beta-lactamase ratio, CoCl2, 17 h; activation: active compounds read high
How it was run: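 A beta-lactamase reporter under hypoxia response element control in ME-180 cells served as the system. Compound titrations plus EC50 CoCl2 ran 17 h at 37 degrees Celsius; AC50 values were fitted from %Activity.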

O=C(NC1CCS(=O)(=O)C1)c1c(NC(=O)C2COc3ccccc3O2)sc2c1CCCC2 (stereo not given)
active: Potency [5] 5.01 µM
inactive: activity change, negative = inhibition [1] -20.8% | activity change, negative = inhibition [2] -18.5% | activity, negative = inhibition [3] -9.79% | Potency [4] > 20.6 µM

O=C(CSc1nnc(-c2ccco2)c(-c2ccco2)n1)Nc1ccccc1
inactive: activity change, negative = inhibition [1] 3.29% | activity change, negative = inhibition [2] -3.07% | activity, negative = inhibition [3] -9.01% | Potency [4] > 20.6 µM | activation [5] -14.8%

O=C(NC1CCCCC1)Nn1c(-c2ccccc2)nc2ccccc2c1=O
inactive: activity change, negative = inhibition [1] -2.78% | activity change, negative = inhibition [2] -2.06% | activity, negative = inhibition [3] 13.2% | Potency [4] > 20.6 µM | activation [5] 1.48%

O=C1C2ON(c3ccccc3)C(c3cccnc3)C2C(=O)N1c1ccc(Cl)c(Cl)c1 (stereo not given)
inactive: activity change, negative = inhibition [1] -4.98% | activity change, negative = inhibition [2] 16% | activity, negative = inhibition [3] -9.39% | Potency [4] > 20.6 µM | activation [5] 2.42%

COc1ccc2c(c1OC)C(=O)OC2c1c(O)nc(SC)n(-c2ccccc2)c1=O (stereo not given)
inactive: activity change, negative = inhibition [1] -1.4% | activity change, negative = inhibition [2] -5.89% | activity, negative = inhibition [3] -3% | Potency [4] > 20.6 µM | activation [5] 1.25%

COc1ccc(CCn2c(C)ccc2C)cc1OC
inactive: activity change, negative = inhibition [1] -3.97% | activity change, negative = inhibition [2] -16.3% | activity, negative = inhibition [3] -7.94% | Potency [4] > 20.6 µM | activation [5] -9.87%

COCCCn1c(C)nc2c(c1=O)c1nc3ccccc3nc1n2CCc1ccccc1
inactive: activity change, negative = inhibition [1] -6.69% | activity change, negative = inhibition [2] -1.98% | activity, negative = inhibition [3] -10% | Potency [4] > 20.6 µM | activation [5] -19.8%

CCCCOc1ccc(C(=O)Nc2ccc(N3CCN(C(C)=O)CC3)cc2)cc1
active: Potency [5] 2.51 µM
inactive: activity change, negative = inhibition [1] -6.71% | activity change, negative = inhibition [2] 11.1% | activity, negative = inhibition [3] -7.6% | Potency [4] > 20.6 µM

CC1=CC(c2ccccc2)n2nc(N3C(=O)C4CC=CCC4C3=O)nc2N1 (stereo not given)
inactive: activity change, negative = inhibition [1] 0.952% | activity change, negative = inhibition [2] 13.9% | activity, negative = inhibition [3] 11.6% | Potency [4] > 20.6 µM | activation [5] 6.95%

CC1(C)CC(=O)C=C(N=CC2=C(O)CC(C)(C)CC2=O)C1
inactive: activity change, negative = inhibition [1] 4.05% | activity change, negative = inhibition [2] -11.2% | activity, negative = inhibition [3] 12.2% | Potency [4] > 20.6 µM | activation [5] -17.7%

CC(=O)N1CC=C2C(C#N)=C(N)C(C#N)(C#N)[C@H](c3ccoc3)[C@H]2C1
inactive: activity change, negative = inhibition [1] 8.44% | activity change, negative = inhibition [2] -12.2% | activity, negative = inhibition [3] 10.5% | Potency [4] > 20.6 µM | activation [5] -26.3%

Cc1sc(-n2c(C)ccc2C)c(C#N)c1C
inactive: activity change, negative = inhibition [1] -5.35% | activity change, negative = inhibition [2] -9.11% | activity, negative = inhibition [3] 0.959% | Potency [4] > 20.6 µM | activation [5] 5.91%

Cc1cc(OCC(=O)Nn2cnnc2)ccc1Br
inactive: activity change, negative = inhibition [1] 11.6% | activity change, negative = inhibition [2] -7.1% | activity, negative = inhibition [3] 4.67% | Potency [4] > 20.6 µM | activation [5] 8.36%

N#Cc1c(NC(=O)CCC(=O)O)sc2c1CCCC2
inactive: activity change, negative = inhibition [1] -1.32% | activity change, negative = inhibition [2] -1.33% | activity, negative = inhibition [3] -10% | Potency [4] > 20.6 µM | activation [5] -23.4%

Cc1ccc(S(=O)(=O)N(CC(O)CN2CCOCC2)c2cc(Cl)ccc2Cl)cc1 (stereo not given)
inactive: activity change, negative = inhibition [1] 0.294% | activity change, negative = inhibition [2] -11% | activity, negative = inhibition [3] -1.96% | Potency [4] > 20.6 µM | activation [5] 11.1%

CN1CCN(c2c3c(c(C#N)c4nc5ccccc5n24)CCCC3)CC1
inactive: activity change, negative = inhibition [1] 14.7% | activity change, negative = inhibition [2] 0.538% | activity, negative = inhibition [3] 5.04% | Potency [4] > 20.6 µM | activation [5] -2.43%

O=C(CNC1C(=O)Nc2ccccc21)Sc1ccccc1 (stereo not given)
inactive: activity change, negative = inhibition [1] -0.11% | activity change, negative = inhibition [2] -10.4% | activity, negative = inhibition [3] 9.1% | Potency [4] > 20.6 µM | activation [5] 4%

COc1ccc2c(c1)c(C(=O)CN1CCOCC1)c(C)n2C
inactive: activity change, negative = inhibition [1] 12% | activity change, negative = inhibition [2] 0.787% | activity, negative = inhibition [3] 10.6% | Potency [4] > 20.6 µM | activation [5] 8.25%

COc1ccc2c(C)nc(Nc3nc(C)cc(C)n3)nc2c1
inactive: activity change, negative = inhibition [1] -4.83% | activity change, negative = inhibition [2] -4.96% | activity, negative = inhibition [3] 7.03% | Potency [4] > 20.6 µM | activation [5] -6.59%
